The record followed here is PubChem BioAssay AID504637 (National Center for Advancing Translational Sciences (NCATS), 2011).

About 430 (39%) of roughly 1,100 compounds were called active. Another 44% or so got no clear call; they are omitted. The call rests on the fitted dose curve; in most records, active means well fitted inhibition curve with a large enough effect; inconclusive means small, poorly fitted or top-dose-only effect, or effect the other way; inactive means flat fitted curve, though single readings scatter. The set was probably picked from earlier hits. The sample as a whole holds a higher share of actives than the screen did.
Potency means the concentration at half of the fitted maximal effect.

Chain of ATP-dependent 6-phosphofructokinase (Trypanosoma brucei brucei) (O15648 whole entry, looked up): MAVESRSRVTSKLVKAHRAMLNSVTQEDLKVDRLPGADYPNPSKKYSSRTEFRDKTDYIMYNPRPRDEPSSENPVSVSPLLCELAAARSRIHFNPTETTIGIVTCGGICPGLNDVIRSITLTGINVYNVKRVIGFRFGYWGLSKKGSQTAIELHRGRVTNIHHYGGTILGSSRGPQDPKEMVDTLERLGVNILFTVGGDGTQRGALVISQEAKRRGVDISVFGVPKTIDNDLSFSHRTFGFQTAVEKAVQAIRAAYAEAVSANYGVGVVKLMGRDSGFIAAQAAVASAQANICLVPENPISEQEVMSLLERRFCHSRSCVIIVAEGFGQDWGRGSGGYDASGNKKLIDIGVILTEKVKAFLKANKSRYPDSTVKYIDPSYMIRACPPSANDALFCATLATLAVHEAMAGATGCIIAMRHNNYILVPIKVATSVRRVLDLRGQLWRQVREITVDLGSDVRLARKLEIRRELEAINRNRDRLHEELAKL

The target in the experiment is ATP-dependent 6-phosphofructokinase (Trypanosoma brucei brucei) (UniProt O15648). Description: Inhibitors of T. brucei phosphofructokinase: Hit Validation. Further: nearly all actives have a fitted effect of over 60% in size. To be noted: purified T. brucei PFK, ADP-Glo luminescence, 45 min; series mostly up to 57.5 µM; activity change, negative = inhibition: at the top concentration. The text has this:
NCGC Assay Overview: Various species of the protozoan family Trypanosomatidae are responsible for a range of serious human diseases in tropical and subtropical areas of the world. […] Many of the disorders caused by trypanosomatids are fatal if left untreated, but most currently used drugs are inefficient and toxic. […] Oxidative metabolism involving the mitochondrial tricarboxylic acid cycle and oxidative phosphorylation are repressed in these parasites, and recent RNA interference (RNAi) experiments have shown that even partial depletion of certain individual glycolytic enzymes can lead to the death of cultured parasites. One such glycolytic enzyme, phosphofructokinase (PFK), catalyzes the formation of fructose-1,6-bisphosphate (F1,6BP) and ADP from fructose-6-phosphate (F6P) and ATP, and in many metabolic circumstances makes an important contribution to the control of flux through the glycolytic pathway. As a specific glycolytic target, PFK is particularly attractive as it catalyzes the first irreversible step in glycolysis, and structural and kinetic studies have shown very substantial and essential differences from corresponding host enzymes, allowing for the discovery of parasite-selective inhibitors. The goal of this screen is to find small-molecule inhibitors of T. brucei PFK using a biochemical assay that measures PFK activity as a function of ADP production. A luminescence-based assay for T. brucei PFK activity has been developed which uses luciferase to detect production of ADP. Traditional luciferase-based nucleotide detection reagents rely on ATP production as a direct substrate for the luciferase reaction; however, PFK catalyzes the transfer of a phosphate from ATP to F6P, resulting in the net depletion of ATP. To directly measure the ADP product of the PFK reaction, we used the ADP-Glo detection kit (Promega), which utilizes two separate reactions to 1) deplete all remaining uncatalyzed ATP and 2) convert all remaining ADP to ATP, which is then detected through a traditional luciferase-coupled reaction. Compounds were screened as a concentration-titration series that ranged from 57uM to 0.7nM. 1. Verlinde, C.L., et al., Glycolysis as a target for the design of new anti-trypanosome drugs. Drug Resist Updat, 2001. 4(1): p. 50-65. 2. Albert, M.A., et al., Experimental and in silico analyses of glycolytic flux control in bloodstream form Trypanosoma brucei. J Biol Chem, 2005. 280(31): p. 28306-15. 3. […] J Mol Biol, 2009. 385(5): p. 1519-33. NIH Molecular Libraries Probe Production Network [MLPCN] NIH Chemical Genomics Center [NCGC] Grant: 1 R03 MH092153-01 PI Name: Malcolm Walkinshaw, University of Edinburgh
NCGC Assay Protocol Summary: Substrate buffer was dispensed into white, solid 1536-well plates at 3uL/well in 0.1M triethanolamine (TEA) buffer, pH 8.0, containing final concentrations of 5 mM MgCl2, 0.01% Tween20, 0.5 mM fructose-6-phosphate (F6P) and 0.1mM ATP. Then, 23 nL of compounds or DMSO were delivered to each well using a pin tool. One uL T. brucei PFK (0.1M TEA, 0.01% Tween20, 0.1% bovine serum albumin (BSA) and 1.25nM PFK, final concentrations) was then dispensed, and plates were incubated at room temperature for 45 min. The luminescent detection reagent, ADP-Glo (Promega), was then added in two steps: the first reagent, ADP-Glo (which converts remaining uncatalyzed ATP), was added at 2.5uL/well and incubated for ten minutes at room temperature, and the second component, Kinase Detection reagent (which converts ADP to ATP as a substrate for luciferase-based luminescence), was added immediately after at 5uL/well, followed by one final ten minute room temperature incubation. The plates were measured on a ViewLux plate reader for luminescent signal using a clear filter with a one second exposure. The %Activity was determined from the corrected luminescence values. […]
For the compound `Cc1ccc(NC(=O)c2cc(-c3ccc(C)o3)nc3ccccc23)nc1`, the Potency was 12 µM (active).
On the same count and under the same terms, the same measure for `N#Cc1cccc(CSc2ncnc(N)n2)c1`: 26.9 µM (active).
`O=C(COC(=O)CCC(=O)c1cccs1)NCc1ccco1`: the “activity change, negative = inhibition” value was -18.7% (inactive).
`Cc1ccc(-c2nn(-c3ccccc3)cc2/C=C2\SC(=S)N(CCCCCC(=O)O)C2=O)o1`: the Potency was 30.1 µM (active).
Same read-out and setting: the same measure for `O=c1[nH]c(=S)[nH]c2[nH]c(=S)[nH]c12`: 1.9 µM (active).
On to `Cc1c(C)c2ccc(OCC(=O)N3CCN(c4cccc(Cl)c4)CC3)cc2oc1=O`, for which the Potency is 8.49 µM (active).
On to `O=C(CSc1nc(O)c(Cc2ccccc2)c(=O)[nH]1)Nc1nc2c(s1)CCCC2`, for which the Potency is 16.9 µM (active).
For the compound `CCn1nc(C(=O)NNS(=O)(=O)c2cc(/C=C/C(=O)O)cc(OC)c2OC)c2ccccc2c1=O`, the “activity change, negative = inhibition” value is -8.81% (inactive).
For `C=CC1=C(C(=O)O)N2C(=O)[C@@H](NC(=O)/C(=N\OCC(=O)O)c3csc(N)n3)[C@H]2SC1`, the Potency was 4.26 µM (active).
`Cc1nc(N)nc(SCc2ccc([N+](=O)[O-])cc2)c1N`: the Potency is 19 µM (active).
For the compound `O=c1ccnc(Nc2ccc(Cl)cc2)[nH]1`, the Potency is 30.1 µM (active).
Take `O=C(Cc1ccc(Cl)c(Cl)c1)Nc1ccc(SC(F)F)cc1`: the Potency is 23.9 µM (active).
For `Cc1cccc(-n2c(N)c(C(=O)N3CCN(C)CC3)sc2=S)c1`, the Potency was 13.5 µM (active).
With `Cn1sc(=O)c2cc(S(=O)(=O)NC3CC3)ccc21`, the Potency was 21.3 µM (active).
`Cc1ccc(CC(=O)Nc2ccc(S(=O)(=O)N3CCOCC3)cc2)cc1C`: the “activity change, negative = inhibition” value was -29.8% (inactive).
`COc1ccc(N/C=C(\C2OC(=O)c3ccccc32)[N+](=O)[O-])cc1` (configuration not stated): the “activity change, negative = inhibition” value is -3.4% (inactive).
Consider `O=C(Cc1ccc([N+](=O)[O-])cc1)N/N=C/c1ccco1`, for which the Potency was 23.9 µM (active).
Same read-out and setting: the result for `O=[N+]([O-])/C=C/c1ccc2c(ccn2Cc2ccccc2)c1` reads 23.9 µM (active); that for `O=[N+]([O-])c1c(NCCO)cc(Sc2nc3ccccc3s2)c2nonc12`, 1.51 µM (active).
Turning to `O=C1CSC(=S)N1c1ccc(Cl)c(Cl)c1`, the “activity change, negative = inhibition” value was -15.2% (inactive).
`C=C1c2c(Cl)ccc(O)c2C(O)=C2C(=O)[C@]3(O)C(O)=C(C(N)=O)C(=O)[C@@H](N(C)C)[C@@H]3[C@@H](O)C12` (some centres not stated): the “activity change, negative = inhibition” value is -15.8% (inactive).
Turning to `COC(=O)CC(=O)N1CCN(c2ccc(Cl)c(Cl)c2)CC1`, the Potency is 26.9 µM (active).
Same read-out and setting: the same measure for `OCCN1CCN(C(=S)c2ccc(-c3ccccc3)cc2)CC1`: 26.9 µM (active); for `FC(F)(F)C1CCCN(c2nsc3ccccc23)C1` (configuration not stated): 4.26 µM (active).
Same read-out and setting: the same measure for `Cn1nnnc1NCc1ccc(Cl)c(Cl)c1`: 23.9 µM (active); for `C=C(C)C(=O)Nc1cccc(C2=NOC3(C2)C[C@H](C(N)=O)N(C(=O)C(c2ccccc2)c2ccccc2)C3)c1` (some centres not stated): 1.9 µM (active).
`Cc1nn(Cc2ccc(Cl)c(Cl)c2)c(C)c1NC(=O)c1cc(C2CC2)on1`: the Potency is 12 µM (active).
On the same count and under the same terms, the result for `CC(C)(C)c1nnc(NC(=O)C2c3ccccc3Oc3ccccc32)s1` reads 26.9 µM (active).
Same read-out and setting: the same measure for `O=C(NCc1ccc(Cl)c(Cl)c1)c1cccnc1`: 26.9 µM (active); for `O=c1[nH]c2ccccc2n2c(-c3ccccc3)nnc12`: 13.5 µM (active).
As to `Cc1ccccc1CN1C[C@@H]2C[C@@H](c3cn(C)nc3-c3ccccc3)N3CCC[C@@]23C1=O`, the “activity change, negative = inhibition” value was -23.6% (inactive).
Regarding `O=C1CSC(=S)N1/N=C/c1ccc(O)c([N+](=O)[O-])c1`, the “activity change, negative = inhibition” value is -1.08% (inactive).
